# In PMC12615815:
# Tests used:
# Assay in all cases: cross-link between two proteins; cross-linking mass spectrometry
# [1] = molecular target: Large ribosomal subunit protein bL25 (UniProt P68919)
# [2] = molecular target: Large ribosomal subunit protein uL23 (UniProt P0ADZ0)
# [3] = molecular target: Small ribosomal subunit protein bS1 (UniProt P0AG67)
# [4] = molecular target: Small ribosomal subunit protein uS14 (UniProt P0AG59)
substance,measurement,setting,value
"Large ribosomal subunit protein uL16, P0ADY7",listed as a hit,[1],yes
"Large ribosomal subunit protein bL9, P0A7R1",listed as a hit,[1],yes
"Large ribosomal subunit protein uL29, P0A7M6",listed as a hit,[2],yes
"Small ribosomal subunit protein bS18, P0A7T7",listed as a hit,[3],yes
"Small ribosomal subunit protein uS3, P0A7V3",listed as a hit,[4],yes
"Large ribosomal subunit protein bL31, P0A7M9",listed as a hit,[4],yes
